This assay deals with primary human hepatic stellate cells (donor 1). The experiment in a line: scaled lipid accumulation score (0 = DMSO-like, 1 = nortriptyline-like); higher = stronger HSC inactivation (lipid re-accumulation), active = hit call of the paper. The conditions noted are these: 48 h.
Setting [1] is: library stock concentration: 3.33 mM.
Where [2] appears, read: library stock concentration: 1 mM.
The mark [3] stands for this setting: library stock concentration: 10 mM.
[4] abbreviates: library stock concentration: 4.9 mM.

SMILES strings stand for the structures. “And” between values parts separate entries of the source, which are not always exact repeats. Equal entries are not always repeated. Structures can show the parent of a compound that is named as a salt. In all, about 5,800 compounds went through this assay and about 620 (11%) showed activity. The sample holds actives, similar compounds and a random draw of the others, so the mix is not that of the screen. Unmarked numbers belong to inactive results.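 How the source made its calls: active = score above a cut-off or among the top three wells of a plate; in these data no inactive exceeds 0.85.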

The values that follow come from the supplement of paper PMC9135407.

With `N#CCCc1ccc2c(c1)-c1[nH]c3ccc([N+](=O)[O-])cc3c1CC(=O)N2` [Alsterpaullone, 2-Cyanoethyl], under setting [1], the “scaled lipid accumulation score” value was 0.08. Take `CCCCCCCC/C=C\CCCCCCCCCCCCCC(=O)N[C@@H](CO)[C@H](O)/C=C/CCCCCCCCCCCCC` [Nervonic Ceramide]: the “scaled lipid accumulation score” value under setting [2] is 0.002. For the molecule `CCCCC[C@@H](O)/C=C/[C@H]1[C@H](O)CC(=O)[C@@H]1C/C=C\CCCC(=O)O` [15(R)-Prostaglandin E2], the “scaled lipid accumulation score” value under setting [2] is no more than 0. Consider `CN1CCN(CCCN2c3ccccc3Sc3ccc(C(F)(F)F)cc32)CC1` [Trifluoperazine hydrochloride], for which the “scaled lipid accumulation score” value under setting [3] is 0.396. For the molecule `CN1CCN(CCCN2c3ccccc3Sc3ccc(C(F)(F)F)cc32)CC1` [Trifluoperazine 2HCl], the “scaled lipid accumulation score” value was no more than 0 under setting [1] and 0.815 under setting [3]. As to `CN1CCN(CCCN2c3ccccc3Sc3ccc(C(F)(F)F)cc32)CC1` [Trifluoperazine], the “scaled lipid accumulation score” value under setting [4] is 0.434. Take `CN1CCN(CCCN2c3ccccc3Sc3ccc(C(F)(F)F)cc32)CC1` [Trifluoperazine dihydrochloride]: the “scaled lipid accumulation score” value was 0.393. With `CN1CCN(CCCN2c3ccccc3Sc3ccc(C(F)(F)F)cc32)CC1.Cl.Cl` [Trifluoperazine dihydrochloride], under setting [3], the “scaled lipid accumulation score” value was 0.914 (active). In the case of `CN1CCN(CCCN2c3ccccc3Sc3ccc(C(F)(F)F)cc32)CC1.Cl.Cl` [Trifluoperazine], the “scaled lipid accumulation score” value (library stock concentration: 10.4 mM) is 0.892 (active).

`CN1CCN(CCCN2c3ccccc3Sc3ccc(C(F)(F)F)cc32)CC1`: the “scaled lipid accumulation score” value under setting [3] was 0.99 (active). Consider `CN(C)CCCN1c2ccccc2Sc2ccc(C(F)(F)F)cc21` [Triflupromazine hydrochloride], for which the “scaled lipid accumulation score” value was 0.585. For the same molecule, the “scaled lipid accumulation score” value (library stock concentration: 5.1 mM) was 0.697. For the same molecule, the “scaled lipid accumulation score” value under setting [3] was 0.508 and 0.792. For `CCSc1ccc2c(c1)N(CCCN1CCN(C)CC1)c1ccccc1S2` [Thiethylperazine malate], the “scaled lipid accumulation score” value is 0.362. As to `O=C(O)CCC/C=C\C[C@@H]1[C@@H](/C=C/[C@@H](O)COc2cccc(C(F)(F)F)c2)[C@H](O)C[C@@H]1O` [Fluprostenol], the “scaled lipid accumulation score” value under setting [2] was 0.005 and ≤ -0.021. On to `Cn1c(=O)cc(N2CCC[C@@H](N)C2)n(Cc2cc(F)ccc2C#N)c1=O` [Trelagliptin], for which the “scaled lipid accumulation score” value runs as follows: under setting [1], no more than -0.009; under setting [3], no more than 0. For `O=C(O)CCC/C=C\C[C@H]1C(=O)C=C[C@@H]1/C=C/[C@@H](O)CCc1ccccc1` [17-phenyl trinor Prostaglandin A2], the “scaled lipid accumulation score” value under setting [2] was no more than 0. With `Cc1cc([N+](=O)[O-])ccc1NS(=O)(=O)c1cc(Cl)ccc1Cl`, the “scaled lipid accumulation score” value runs as follows: under setting [1], no more than -0.009; under setting [3], 0.147. For `Nc1nc2c(cnn2CCc2ccccc2)c2nc(-c3ccco3)nn12`, under setting [3], the “scaled lipid accumulation score” value is 0.583. On to `CCCCC[C@@](C)(O)/C=C/[C@H]1[C@H](O)CC(=O)[C@@H]1C/C=C\CCCC(=O)O` [15(R)-15-methyl Prostaglandin E2], for which the “scaled lipid accumulation score” value under setting [2] is no more than 0. As for `CCCCC/C=C\C/C=C\C/C=C\C/C=C\CCCC(=O)O[C@@H](CO)COCCCCCCCCCCCCCCCC` [1-Hexadecyl-2-arachidonoyl-glycerol], the “scaled lipid accumulation score” value under setting [2] is 0.044. For the molecule `CC(C)Oc1ccc(C(=O)N[C@H](CNC(=O)CN(C)C)Cc2ccc(-c3cn4cccc([C@H](C)O)c4n3)cc2)cc1Cl` [listing 1 of 2 here], the “scaled lipid accumulation score” value under setting [3] was 0.882 (active). In the case of `CC(C)Oc1ccc(C(=O)N[C@H](CNC(=O)CN(C)C)Cc2ccc(-c3cn4cccc([C@H](C)O)c4n3)cc2)cc1Cl` [listing 2 of 2 here], the “scaled lipid accumulation score” value under setting [1] was 0.464.

With `CCCCCCCC/C=C\CCCCCCCC(=O)N[C@H](CO)Cc1ccc(O)cc1`, the “scaled lipid accumulation score” value under setting [2] was no more than 0. Consider `COCCOc1cc2ncnc(Cl)c2cc1OCCOC`, for which, under setting [3], the “scaled lipid accumulation score” value is no more than 0. Consider `O=C(O)COCCN1CCN(C(c2ccccc2)c2ccc(Cl)cc2)CC1` (centres undefined) [Cetirizine DiHCl], for which the “scaled lipid accumulation score” value under setting [1] was no more than 0 and the “scaled lipid accumulation score” value under setting [3] was no more than 0. With `CN1[C@@H](CC(=O)c2ccccc2)CCC[C@H]1C[C@H](O)c1ccccc1` [Lobeline], the “scaled lipid accumulation score” value (library stock concentration: 5.9 mM) is no more than -0.006. `CN1CCCC1CCOC(C)(c1ccccc1)c1ccc(Cl)cc1.O=C(O)/C=C/C(=O)O` (centres undefined) [Clemastine fumarate]: the “scaled lipid accumulation score” value under setting [3] is 0.942 (active). As to `CN1[C@@H](CC(=O)c2ccccc2)CCC[C@H]1C[C@H](O)c1ccccc1` [Lobeline alpha (-) hydrochoride], the “scaled lipid accumulation score” value is 0.216.

As for `CN1[C@@H](CC(=O)c2ccccc2)CCC[C@H]1C[C@H](O)c1ccccc1`, the “scaled lipid accumulation score” value under setting [3] was no more than 0. On to `CN1CCC[C@@H]1CCO[C@](C)(c1ccccc1)c1ccc(Cl)cc1` [Clemastine fumarate] [listing 1 of 2 here], for which the “scaled lipid accumulation score” value was 0.619.

Regarding `CN1[C@@H](CC(=O)c2ccccc2)CCC[C@H]1C[C@H](O)c1ccccc1` [Lobeline hydrochloride], the “scaled lipid accumulation score” value under setting [3] was ≤ 0 and 0.256.

As for `O=C(O)COCCN1CCN(C(c2ccccc2)c2ccc(Cl)cc2)CC1` (centres undefined) [Cetirizine], the “scaled lipid accumulation score” value under setting [3] was no more than 0. As to `CN1CCC[C@@H]1CCO[C@](C)(c1ccccc1)c1ccc(Cl)cc1` [Clemastine fumarate] [listing 2 of 2 here], the “scaled lipid accumulation score” value (library stock concentration: 5.8 mM) was 0.885 (active).

As to `O=C(O)COCCN1CCN(C(c2ccccc2)c2ccc(Cl)cc2)CC1` (centres undefined) [Cetirizine hydrochloride], under setting [3], the “scaled lipid accumulation score” value is no more than -0.027. Regarding `CN1CCC[C@@H]1CCO[C@](C)(c1ccccc1)c1ccc(Cl)cc1` [Clemastine Fumarate], the “scaled lipid accumulation score” value is 0.249 under setting [1] and 0.819 under setting [3].

As for `CSc1ccc2c(c1)N(CCC1CCCCN1C)c1ccccc1S2` (centres undefined) [Thioridazine HCl], for the setting “library stock concentration: 5.4 mM”, the “scaled lipid accumulation score” value is 0.47. On to `CN1CCC[C@@H]1CCO[C@](C)(c1ccccc1)c1ccc(Cl)cc1.O=C(O)/C=C/C(=O)O` [Clemastine fumarate], for which the “scaled lipid accumulation score” value under setting [3] is 0.861 (active). Consider `O=C(O)COCCN1CCN(C(c2ccccc2)c2ccc(Cl)cc2)CC1` (centres undefined) [Cetirizine dihydrochloride], for which the “scaled lipid accumulation score” value is 0.024. In addition, the “scaled lipid accumulation score” value under setting [3] is 0.244 and ≤ -0.001. As to `O=C(O)COCCN1CCN([C@H](c2ccccc2)c2ccc(Cl)cc2)CC1`, under setting [3], the “scaled lipid accumulation score” value was no more than 0.

Regarding `CN(C)C(=O)C(CCN1CCC(O)(c2ccc(Cl)cc2)CC1)(c1ccccc1)c1ccccc1` [Loperamide hydrochloride], the “scaled lipid accumulation score” value was 0.682. Moreover, the “scaled lipid accumulation score” value under setting [3] was 0.699 and 0.787.

Turning to `CN1[C@@H](CC(=O)c2ccccc2)CCC[C@H]1C[C@H](O)c1ccccc1` [alpha-Lobeline hydrochloride], under setting [3], the “scaled lipid accumulation score” value is 0.493. On the same count and under the same terms, the value for `CN1CCC[C@@H]1CCO[C@](C)(c1ccccc1)c1ccc(Cl)cc1` [Clemastine] was 0.362. For `CSc1ccc2c(c1)N(CCC1CCCCN1C)c1ccccc1S2` (centres undefined) [Thioridazine hydrochloride], the “scaled lipid accumulation score” value was 0.711. Moreover, under setting [4], the “scaled lipid accumulation score” value was 0.586. Also, the “scaled lipid accumulation score” value under setting [3] is 0.072 and 0.283. Take `CN(C)C(=O)C(CCN1CCC(O)(c2ccc(Cl)cc2)CC1)(c1ccccc1)c1ccccc1` [Loperamide HCl]: the “scaled lipid accumulation score” value is 0.485 under setting [1] and 0.611 under setting [3].

Turning to `CCCCCCCCCC(=O)OCC(CO)OC(=O)CCCCCCCCC` (centres undefined) [1,2-Didecanoyl-sn-glycerol], the “scaled lipid accumulation score” value under setting [2] is no more than 0.

Regarding `CCCCCCCCCC(=O)OCC(CO)OC(=O)CCCCCCCCC` (centres undefined) [1,2-Didecanoyl-glycerol (10:0)], the “scaled lipid accumulation score” value under setting [2] is no more than -0.021.

Consider `CCCCCC(O)C=CC1CC2CC(C1CC=CCCCC(=O)O)C2(C)C` [15(R)-Pinane Thromboxane A2], for which the “scaled lipid accumulation score” value under setting [2] was no more than 0. Take `Cc1onc(-c2ccccc2)c1-c1ccc(S(N)(=O)=O)cc1` [Valdecoxib]: the “scaled lipid accumulation score” value by setting is: under setting [1], no more than 0; under setting [3], 0.226 and 0.088. Consider `Cc1onc(-c2ccccc2)c1-c1ccc(S(N)(=O)=O)cc1`, for which the “scaled lipid accumulation score” value under setting [3] was no more than 0. Regarding `CCCCCCCCCCCCCCCC(=O)OC` [Palmitic Acid methyl ester], the “scaled lipid accumulation score” value under setting [2] is 0.031. The same measure, in the same setting: the value for `O=P(O)(O)OC1C(O)C(OP(=O)(O)O)C(O)C(OP(=O)(O)O)C1O` [D-myo-Inositol-1,3,5-triphosphate (sodium salt)] was 0.025. Regarding `O=C(O)Cc1sc(-c2ccccc2)nc1-c1ccc(Cl)cc1` [Fentiazac], the “scaled lipid accumulation score” value (library stock concentration: 6.1 mM) is 0.006. For `CCCCC[C@H](O)/C=C/[C@H]1CCC(=O)[C@@H]1CCCCCCC(=O)O` [11-deoxy Prostaglandin E1], the “scaled lipid accumulation score” value under setting [2] was 0.015. For the molecule `CC(C)=CCC[C@](C)(O)C1CC=C(C)CC1` (some centres undefined) [Bisabolol], under setting [3], the “scaled lipid accumulation score” value was 0.049. On to `Cl.Cl.NC1(c2ccc(-c3nc4ccn5c(=O)[nH]nc5c4cc3-c3ccccc3)cc2)CCC1` [listing 1 of 2 here], for which the “scaled lipid accumulation score” value by setting is: (library stock concentration: 400 uM) 1.07 (active); (library stock concentration: 2 mM) 1.23 (active).

Take `Cl.Cl.NC1(c2ccc(-c3nc4ccn5c(=O)[nH]nc5c4cc3-c3ccccc3)cc2)CCC1` [listing 2 of 2 here]: the “scaled lipid accumulation score” value is 1.35 (active) under setting [1] and 1.02 (active) under setting [3]. Regarding `O=C1C(=Cc2ccc(O)cc2)C2=Nc3ccccc3C2=C1C1=C2C(=Nc3ccccc32)C(=Cc2ccc(O)cc2)C1=O` [Scytonemin, Lyngbya sp.], the “scaled lipid accumulation score” value under setting [1] is no more than 0. For the molecule `COc1ccc2cc(C(C)C(=O)O)ccc2c1` (stereo not drawn) [Naproxen(+)], the “scaled lipid accumulation score” value is, setting by setting: (library stock concentration: 8.7 mM) 0.014; under setting [3], no more than 0. On to `CCCCCC(=O)CC[C@@H]1[C@@H](C/C=C\CCCC(=O)OC(C)C)[C@@H](O)C[C@H]1O`, for which the “scaled lipid accumulation score” value under setting [2] is no more than 0.

For `Nc1nc2[nH]c(=O)[nH]c2c(=O)[nH]1` [8-hydroxy Guanine (hydrochloride)], under setting [2], the “scaled lipid accumulation score” value was no more than 0. As to `CCCCC1C(=O)CCC2C(CCCCCCC(=O)O)C(=O)CC12` (centres undefined) [Bicyclo Prostaglandin E1], the “scaled lipid accumulation score” value under setting [2] was no more than 0. Turning to `CC(C)c1ccc2c(c1)CC[C@H]1[C@](C)(CN)CCC[C@]21C` [Lylamine hydrochloride], the “scaled lipid accumulation score” value under setting [3] was 0.527. `CCCCCCCCCCCC(=O)NC[C@]1(C)CCC[C@]2(C)c3ccc(C(C)C)cc3CCC12` (some centres undefined) [Lauric Acid Leelamide]: the “scaled lipid accumulation score” value under setting [2] is 0.012. Turning to `CC(C)c1ccc2c(c1)CC[C@H]1[C@](C)(CN)CCC[C@]21C.Cl` [Leelamine (hydrochloride)], the “scaled lipid accumulation score” value under setting [2] was 0.297 (active).
